Results filed as inconclusive are left out. Calls of active or inactive are those of the source. Calls follow the shape of the dose curve; as a rule, active = well fitted cell-killing curve with a large enough effect; inconclusive = small, poorly fitted or top-dose-only effect; inactive = flat fitted curve, though single readings scatter.
Potency is read from the fitted curve at half-maximal effect.

The assay is described as follows: Cell Viability - SH-SY5Y (AID 544). Also: nearly all actives have a fitted effect of over 55% in size.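 As to viability change, negative = cytotoxic: 0% = DMSO alone and -100% = 100 µM tamoxifen.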 As to conditions: SH-SY5Y neuroblastoma cell viability; series mostly up to 92.2 µM; viability change, negative = cytotoxic: at the top concentration. An excerpt: NIH Chemical Genomics Center [NCGC]
NIH Molecular Libraries Screening Centers Network [MLSCN]
National Institutes of Environmental Health Sciences [NIEHS]
National Toxicology Program [NTP]
We have developed a 1536-well cell-based assay for quantitative high throughput screening (qHTS) against a number of cell lines to determine in vitro cytotoxicity of small molecules. This particular assay uses the SH-SY5Y cell line which is derived from human neuroblastoma.
NCGC Assay Protocol Summary:
The CellTiter-Glo luminescent cell viability assay (Promega) is a homogeneous method to measure the number of viable cells in culture. The end point readout of this assay is based on quantitation of intracellular ATP, an indicator of metabolic activity, using the luciferase reaction. Luciferase catalyzes the oxidation of beetle Luciferin to oxyluciferin and light in the presence of ATP. The luminescent signal is proportional to amount of ATP present.
Using the CellTiter-Glo luminescent cell viability assay, the amount of cellular ATP was measured in the SH-SY5Y cell line with complete culture medium following compound treatment for 40 hours. The assay was performed in opaque white Kalypsys 1536-well plates. In the screen, tamoxifen and doxorubicin were used as positive controls. Library compounds were measured for their ability to cause acute toxicity in the cell line, as reflected by a decrease in intracellular ATP levels, in a concentration-dependent manner. […] AC50 values were determined from concentration-response data modeled with the standard Hill equation.
qHTS protocol for CellTiter Glo SH-SY5Y cellular assay
[Step] [Parameter] [Value] [Description]
1. Reagent; 5 uL; 1500 SH-SY5Y cells/well
2. Time; 5 hr; 37 °C incubation
4. Controls; 23 nL; Tamoxifen 0.34 uM to 100 uM & Doxorubicin 0.02 nM to 100 uM
5. Time; 40 hr; 37 °C incubation
6. Reagent; 5 uL; CellTiter Glo reagent
7. Time; 20 min; Room Temperature
8. Detection; Luminescence; Viewlux plate reader
Keywords: cell viability, cytotoxicity, SH-SY5Y cell line, luminescence, NTPHTS, NTPHTS_NCGC, NIEHS, EPA, DSSTox, MLSMR, MLSCN, NIH Roadmap, qHTS, NCGC
As to `C=CCc1ccc(OC)c(OC)c1`, the “viability change, negative = cytotoxic” value was 0.584% (inactive).

Regarding `O=C(O)CC(C(=O)O)C(CC(=O)O)C(=O)O` (stereo not given), the “viability change, negative = cytotoxic” value was -12.9% (inactive).

Turning to `Clc1cc(Cl)c(Cl)c(Cl)c1Cl`, the “viability change, negative = cytotoxic” value is 7.84% (inactive).

As to `c1ccc2scnc2c1`, the “viability change, negative = cytotoxic” value was -6.86% (inactive).

For the compound `Cc1ccc([N+](=O)[O-])c(C)c1`, the “viability change, negative = cytotoxic” value is -6.26% (inactive).

Consider `O=NO`, for which the Potency entry was “inactive”.

Consider `CCO[Si](CCCN)(OCC)OCC`, for which the “viability change, negative = cytotoxic” value was -8.06% (inactive).

Take `CCCCC(CC)CN` (stereo not given): the “viability change, negative = cytotoxic” value is -1.35% (inactive).

Turning to `c1ccc2c(c1)c1cccc3ccc4cccc2c4c31`, the “viability change, negative = cytotoxic” value was -4.74% (inactive).

Turning to `C[C@H](CCC(=O)O)[C@H]1CC[C@H]2[C@@H]3CC[C@@H]4C[C@H](O)CC[C@]4(C)[C@H]3CC[C@]12C`, the “viability change, negative = cytotoxic” value is 4.15% (inactive).

With `Cc1ccc([N+](=O)[O-])cc1N`, the “viability change, negative = cytotoxic” value is -20.2% (inactive).

`COC(=O)c1ccc(C=O)cc1`: the “viability change, negative = cytotoxic” value was -19.1% (inactive).

On to `C=Cc1ccccc1Cl`, for which the “viability change, negative = cytotoxic” value is -2.62% (inactive).

Turning to `O=C1CCc2ccccc2O1`, the “viability change, negative = cytotoxic” value is -11.4% (inactive).

Take `C=CCOC(=O)c1ccccc1C(=O)OCC=C`: the “viability change, negative = cytotoxic” value is -6.25% (inactive).

As to `C=C(C)C1CC=C(C)C(O)C1` (stereo not given), the “viability change, negative = cytotoxic” value is -9.91% (inactive).

Take `O=C(O)c1ccccc1`: the “viability change, negative = cytotoxic” value was -0.0396% (inactive).

On to `O=C(O)c1ccccc1C(c1ccc(O)cc1)c1ccc(O)cc1`, for which the “viability change, negative = cytotoxic” value is -3.23% (inactive).

Consider `O[C@@H]([C@H](O)[C@@H](O)CBr)[C@@H](O)CBr`, for which the “viability change, negative = cytotoxic” value was 5.47% (inactive).

Take `O=C(/C=C/c1ccc(O)c(O)c1)O[C@@H](C(=O)O)[C@@H](OC(=O)/C=C/c1ccc(O)c(O)c1)C(=O)O`: the “viability change, negative = cytotoxic” value was 0.155% (inactive).

For the compound `OCCNCCO`, the “viability change, negative = cytotoxic” value was 0.54% (inactive).

On to `CCCCCCCCCCCCCC(=O)O`, for which the “viability change, negative = cytotoxic” value was 2.66% (inactive).

On to `COC(=O)c1ccc(C)cc1`, for which the “viability change, negative = cytotoxic” value is -24% (inactive).

On to `CCC(C)c1ccccc1O` (stereo not given), for which the Potency result was “inactive”.

Take `Cc1c(N=C=O)cccc1N=C=O`: the “viability change, negative = cytotoxic” value was -6.37% (inactive).

On to `Nc1ccc(S(=O)(=O)O)cc1`, for which the “viability change, negative = cytotoxic” value is -10.3% (inactive).

`CC12CCC(CC1=O)C2(C)C` (stereo not given): the “viability change, negative = cytotoxic” value is -17.2% (inactive).

`NC1=NC(S)C2N=CN=C2N1` (stereo not given): the Potency is 12.6 µM (active).

On to `COCC(=O)O`, for which the “viability change, negative = cytotoxic” value was 11.2% (inactive).

In the case of `CC(=O)OC/C=C(\C)CCC=C(C)C`, the “viability change, negative = cytotoxic” value is -10.5% (inactive).

As to `COc1c2ccoc2cc2oc(=O)ccc12`, the “viability change, negative = cytotoxic” value is -3.12% (inactive).

Consider `COC(=O)CCCCC(=O)OC`, for which the “viability change, negative = cytotoxic” value was 9.14% (inactive).

`CCCN(CCC)C(=O)SCC`: the “viability change, negative = cytotoxic” value was 0.419% (inactive).

For `CC1(C)CC(N=C=O)CC(C)(CN=C=O)C1` (stereo not given), the “viability change, negative = cytotoxic” value was -3.99% (inactive).

As to `O=[N+]([O-])c1cccc(Cl)c1Cl`, the “viability change, negative = cytotoxic” value was -7.2% (inactive).

Turning to `C/C=C\c1ccc(OC)cc1`, the “viability change, negative = cytotoxic” value was -12.3% (inactive).

On to `CN(C)C=O`, for which the Potency entry is “inactive”.

`CN(C)CCCCCCN(C)C`: the “viability change, negative = cytotoxic” value is 1.86% (inactive).

In the case of `O=S(=O)(O)c1ccccc1`, the “viability change, negative = cytotoxic” value was 0.0481% (inactive).

For `O=C(O)c1ccc(O)cc1O`, the Potency result is “inactive”.
